SMN2 splice enh – SMN2 splice variant enhancement. 210,000 tested, 2.8% active. Potency, µM (doses to about 46.1 µM), inactives show at the top dose activity change, positive = activation, most hits filed as activators. HEK293 SMN2-luciferase splicing reporter, luminescence, 30-36 h; note: % of control where 0% means no effect; nearly all actives have a fitted effect of over 55% in size
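HEK293 cells carry an SMN2 minigene-luciferase reporter in which exon 7 inclusion puts luciferase in frame. Cells were seeded at 2000 cells/well, attached for 10-12 hours, then exposed to compounds for 30-36 hours at 37C before ONE-Glo luminescence.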
ELG1 genotox – genotoxicity induction in ELG1-luciferase HEK293T cells; HEK293T ELG1-luciferase reporter, luminescence, 16 h; Potency, µM (top dose mostly 46 µM), without a hit: at the top dose activity change, positive = activation, actives largely listed as activators; 330,000 tested, 1.3% active; note: % of control where 0% means no effect; nearly all actives have a fitted effect of over 60% in size
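HEK293T cells expressing luciferase-tagged ELG1 were exposed to compound or DMSO vehicle for 16 hr at 37 °C and 5% CO2. Luciferase activity was then measured with ONE-Glo after 30 min at room temperature.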
NPC1 promoter act – NPC1 promoter activation; Huh7 NPC1 promoter luciferase reporter, 24 h; Potency, µM (titrated, usually from 9.22 µM), without a hit: at the highest dose activation, most hits filed as activators; 320,000 tested, 2.4% active; AID 485313; note: % of control where 0% means no effect; nearly all actives have a fitted effect of over 60% in size
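Luminescence from an NPC1 promoter-driven luciferase reporter in stably transfected Huh7 cells was measured after 24 h compound treatment at 37 °C, followed by 10 min ambient incubation with luciferase detection reagent.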
FLuc modulator – firefly luciferase modulation, counter-screen for miR-21 project | purified FLuc, Km substrates, luminescence inhibition | Potency, µM (doses to about 57.5 µM), for inactives: top-dose activity change, negative = inhibition, hits mostly inhibitors | 360,000 tested, 6.9% active | AID 588342;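 note: plate controls were vehicle for no effect and reference inhibitor for full effect; nearly all actives have a fitted effect of over 55% in size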
Target sequence (P08659 whole entry, looked up): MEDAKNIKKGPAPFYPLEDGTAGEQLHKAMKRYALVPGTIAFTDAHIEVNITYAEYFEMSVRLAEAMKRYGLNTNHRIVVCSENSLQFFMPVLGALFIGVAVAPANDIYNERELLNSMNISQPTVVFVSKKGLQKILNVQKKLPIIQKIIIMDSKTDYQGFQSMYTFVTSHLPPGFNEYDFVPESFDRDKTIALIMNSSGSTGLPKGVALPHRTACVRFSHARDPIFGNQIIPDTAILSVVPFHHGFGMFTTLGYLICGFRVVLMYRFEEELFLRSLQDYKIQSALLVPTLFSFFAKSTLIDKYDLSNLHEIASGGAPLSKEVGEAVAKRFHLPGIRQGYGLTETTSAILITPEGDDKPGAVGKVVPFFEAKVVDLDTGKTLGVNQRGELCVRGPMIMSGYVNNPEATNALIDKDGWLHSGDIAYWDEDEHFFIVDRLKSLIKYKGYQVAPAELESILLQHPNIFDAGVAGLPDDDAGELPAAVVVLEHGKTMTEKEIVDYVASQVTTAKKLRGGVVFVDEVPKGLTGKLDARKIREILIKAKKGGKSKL
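Biochemical qHTS of compounds, final roughly 60 µM downward over six points, against 10 nM purified firefly luciferase using Km concentrations of substrates (10 uM D-luciferin, 10 uM ATP) in Tris acetate pH 7.5 buffer; luminescence output.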
Luc counter – Kinase-Glo luciferase inhibition (counter-screen) | Q27757 | Kinase-Glo luciferase, ATP luminescence, 8 min | Potency, µM (doses to about 38.3 µM), inactives show top-dose activity change, negative = inhibition, most hits filed as inhibitors | 200,000 tested, 0.28% active; note: % is set by controls: 0 for no effect and ±100 for the full control effect; nearly all actives have a fitted effect of over 60% in size
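Recombinant Kinase-Glo luciferase, 10 uM ATP (linear range), luciferin; imidazole pH 7.2 / KCl / MgCl2 / Tween / BSA buffer; 8 min RT; luminescence.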
Rab9 promoter act – Rab9 promoter activation. Huh7 Rab9 promoter-luciferase reporter, luminescence, 24 h. Potency, µM (series often up to 9.22 µM), for the others: at the top dose activation, negative = inhibition, hits mostly activators. 320,000 tested, 2.8% active. AID 485297; note: % of control where 0% means no effect; nearly all actives have a fitted effect of over 60% in size
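Cell-based reporter: Huh7 stable for Rab9 promoter-driven luciferase, plated in reduced-serum medium with 10% FBS at 1500 cells/well, compound-treated 24 h at 37 °C, luminescence read after 10 min reagent.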
Active calls of the source: *; ? = inconclusive; . = not tested or not shown; [ ] = another dose, or the depositor's remark. The list is not random: actives were taken first. Their share in the collection is about 7.4%. Calls come from the whole dose curve; as a rule, active = well fitted curve in the direction sought with a large enough effect; inconclusive = small, poorly fitted or top-dose-only effect, or another doubt; inactive = no such curve, though single readings can be large; an effect the other way counts as inactive or inconclusive. Potency is the fitted concentration of half-maximal effect.

SMILES	SMN2 splice enh	ELG1 genotox	NPC1 promoter act	FLuc modulator	Luc counter	Rab9 promoter act
Nc1nonc1C(=Nc1ccc(Br)cc1)NO	-33%	5%	1%	5%	0%	-3%
COc1ccc(N2Cc3ccc(C(=O)N/N=C\c4ccc(O)cc4O)cc3C2)cc1	.	11%	?	15µM*	.	?
Cc1ccc(C2CC(=O)Oc3ccc(O)cc32)cc1 (configuration not stated)	.	.	.	.	1%[39.9 µM]	.
Cc1nnc(NC(=O)c2ccc3c(c2)NC(=O)CS3)s1	.	-1%	-1%	-5%	.	1%
N#C/C(=N\Nc1ccccc1[N+](=O)[O-])C(=N)N1CCCCC1	3.2µM*	?	0.56µM*	2.4µM*	-12%	0.28µM*
CC1=NN(c2ccc(Br)cc2)C(=O)/C1=C/c1ccc(-c2ccccc2C(=O)O)o1	.	-3%	-1%	27µM*	.	-1%
O=C(CN1C(=O)c2ccccc2S1(=O)=O)c1cccc(Br)c1	.	-6%	?	7.6µM*	.	?
CC(=O)c1cccc(N=Cc2c(O)c3ccccc3oc2=O)c1	.	2%	-5%	1.7µM*	.	-1%
O=C(N/N=C/c1ccnc2ccccc12)c1ccccc1O	.	15%	15%	11µM*	.	8%
COc1ccc(Cc2nc3ccc(C(=O)NCC(C)(C)OC)cc3o2)cc1	.	?	3.5µM*	19µM*	.	3.5µM*
Cc1cc([N+](=O)[O-])cc(/C=N/n2c(C)nc3ccccc3c2=O)c1O	.	1%	1%	3%	.	-1%
CC(=O)Oc1ccc(C(=O)Nc2cccc(C(=O)c3cccc(NC(=O)c4ccc(OC(C)=O)cc4)c3)c2)cc1	4%	-6%	-7%	-10%	0%	-6%
COc1ccc(Cc2c(C)nn(-c3nc(C)c(C(=O)Nc4cccc(C(C)=O)c4)s3)c2C)cc1	.	.	.	-10%	.	.
COc1ccc(N2CCN(C(=O)c3cc4c(=O)n(Cc5cccs5)ccc4nc3C)CC2)cc1	.	.	.	-7%	.	.
Nc1ccccc1C(=O)Nc1cccc(C(=O)O)c1	17%	3%	?	2.7µM*	-18%	2.2µM*
COc1ccccc1NC(=O)c1ccc(-c2nc(COc3ccc(C)cc3)c(C)o2)cc1	.	.	.	-2%	.	.
CCOC(=O)CNC(=O)CSc1nnc(NC(=O)c2ccc3c(c2)OCO3)s1	.	3.3µM*	3.5µM*	0.95µM*	.	3.2µM*
N/C(=N/OC(=O)c1cccc([N+](=O)[O-])c1)c1cccc([N+](=O)[O-])c1	0%	8%	15%	?	-10%	12%
CCn1ncc(/C=N\NC(=O)COc2ccccc2)c1C	16%	0%	1%	-18%	-5%	2%
Cc1ccc(C(=O)c2cc3ccccc3o2)cc1[N+](=O)[O-]	-4%	?	?	7.6µM*	-1%	2.8µM*
COc1ccc(/C=N/Nc2cc(C)nc3ccc(OC)cc23)c(OC)c1	.	18%	-2%	21µM*	.	3%
COc1ccccc1NC(=O)C1CCN(c2cnccn2)CC1	7%	.	.	-2%	.	.
CCOc1ccc(CNC(=O)c2cc3c(s2)-c2ccccc2OC3)cc1	-15%	.	.	3%	.	.
COc1cc(NC(=O)c2ccccc2Cl)ccc1NC(=O)c1cccs1	22µM*	?	?	13µM*	0%	2.8µM*
CCOc1ccc(NC(=O)CSc2cn[nH]n2)cc1	.	2%	6%	?	.	-5%
SMILES	SMN2 splice enh	ELG1 genotox	NPC1 promoter act	FLuc modulator	Luc counter	Rab9 promoter act
CC1=CN2C(=N)/C(=C/c3cn(CCCOc4ccccc4C)c4ccccc34)C(=O)N=C2S1	-48%	?	?	-8%	-4%	?
O=C1/C(=C\c2ccc([N+](=O)[O-])cc2)CCc2ccccc21	?	7.3µM*	21%	0.095µM*	13µM*	24%
CCOc1ccccc1-c1noc(CSc2nnc(-c3ccccc3)n2-c2ccc(OC)cc2)n1	-11%	.	.	1%	.	.
O=c1c(CCc2ccccc2)nc2cnc(N3CCNCC3)nc2n1Cc1ccc(F)cc1	-88%	.	.	.	-4%	.
CSc1nsc(/C=C/Nc2ccc(O)cc2C)c1C#N	-4%	-2%	-1%	12µM*	-2%	5%
COc1cccc(NC(=O)COc2cc(O)c3c(c2)OC(C)(C)CC3=O)c1	.	12%	?	4.3µM*	.	?
NC(N)=N/N=C(/c1ccccc1)c1ccc(O)cc1O	-16%[9.22 µM]	.	.	.	0%[7.66 µM]	.

Compound activity: PubChem BioAssay, National Center for Advancing Translational Sciences (NCATS)
